Test results reported in PubChem BioAssay (NCI).
The panel holds about 83,000 compounds, 20% with a hit somewhere; the sample as a whole holds those more often.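 Plates (96-well) were seeded with cells, treated with compound at one concentration, and incubated for 48 hours before percent growth was determined.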 A number with no mark means an inactive call. Active and inactive are the calls of the source. Rule for the calls: active = growth percent below 10; inactive = the rest.

The compounds below were run on HCC-2998 colon (assay: NCI-60 one-dose screen, 48 h (100 = growth as untreated, 0 = no growth, -100 = all killed)). Details: 10 µM unless noted.

Row | Compound | growth
1 | Cc1ccc(CCC(=O)Nc2ncc(Cc3cc(Cl)ccc3Cl)s2)o1 | 8.63% (active)
2 | COc1cc2nc(Cl)nc(Nc3ccc(S(=O)(=O)Nc4nccs4)cc3)c2cc1OC | 72.9%
3 | CS(=O)c1cccc(-c2ccc3nc(N)n(-c4ccc(C(F)(F)F)cc4)c(=O)c3c2)c1 (centres undefined) | 106%
4 | NCCCNc1nc2ccccc2c2c(=O)c3cccc(Cl)c3sc12 | -94.1% (active)
5 | CCCCCCCCCCCCCCCCCC1=NCCN1CCOC1=C(Cl)C(=O)c2ccccc2C1=O | 100%
6 | Cc1ccc(Nc2ccc(Nc3ccc(C)cc3)c3c2C(=O)c2cccc(O)c2C3=O)cc1 | 109%
7 | O=Cc1c[nH]c2ccc(-c3csc4ccccc34)cc12 | 13.4%
8 | COc1ccc2[nH]c(O)c(/C=c3/cc4c(c(-c5cc(OC)c(OC)c(OC)c5)n3)=Nc3ccccc3-4)c2c1 | 77.1%
9 | NC(=N\N=C/c1cccc([N+](=O)[O-])c1)/C(N)=N\N=C/c1cccc([N+](=O)[O-])c1 | 102%
10 | NS(=O)(=O)c1cnccc1Sc1ccncc1S(N)(=O)=O | 85.8%
11 | COc1ccc(CN2C(=O)C(Cl)=C(Nc3cccc(C(F)(F)F)c3)C2=O)cc1 | 53.2%
12 | O=C(/C=C/c1ccco1)c1ccc(Nc2nc(Nc3ccc(F)cc3)nc(Nc3ccc(Cl)cc3)n2)cc1 | 54.8%
13 | COc1cc2c(cc1-c1c(C)noc1C)ncc1nc(C3CCC(F)(F)CC3)n(C3CCC(OC(F)F)CC3)c12 (centres undefined) | 52.1%
14 | COc1cccc(-c2nn(-c3ccccc3)cc2-c2ccnc(NCCNC(=O)Nc3ccc(Cl)c(Cl)c3)c2)c1 | -37.1% (active)
15 | O=C(Nc1ccccc1Cl)Oc1ccc(-c2ccccc2)cc1 | 119%
16 | O=c1c2c3c(sc2n2c(-c4cn(-c5ccccc5)nc4-c4ccc(Cl)cc4)nnc2n1Cc1ccccc1)CCCC3 | 99.1%
17 | CCOC(=O)c1c2ncccc2n2c(=O)n(-c3ccccc3C)nnc12 | 106%
18 | C=C1C(=O)O[C@H]2[C@H]1CC/C(COC(=O)C(=O)c1c[nH]c3ccccc13)=C\CC[C@@]1(C)O[C@@H]21 | -79.5% (active)
19 | CCCCOc1nc2ccccc2cc1C1CNC(=O)c2ccccc2N1 (centres undefined) | 56.5%
20 | CC(C)(C)CC(C)(C)Nc1c(-c2ccncc2)nc2cnccn12 | 116%
21 | Fc1ccc(CNc2c3ccccc3nc3ccccc23)cc1F | 2.15% (active)
22 | Cc1cc(NCc2cc(Nc3ccnc4cc(Cl)ccc34)ccc2F)nc(N2CCN(c3ccccc3)CC2)n1 | 28.2%
23 | CC(CN1CCCCC1)C(=O)c1ccccc1 (centres undefined) | 119%
24 | C=C1C(=O)O[C@H]2[C@H]1CC/C(CNC(=O)/C=C/c1ccc(Cl)cc1Cl)=C\CC[C@@]1(C)O[C@@H]21 | -93.3% (active)
25 | COc1cc(/C=C/C(=O)c2ccc(Nc3nc(Nc4ccc(F)cc4)nc(Nc4ccc(Cl)cc4)n3)cc2)cc(OC)c1OC | -1.48% (active)
26 | O=C(c1ccccc1)c1c(/C=C/c2ccc(Cl)cc2)nc2ccccc2c1/C=C/c1cccs1 | 103%
27 | CCCc1cc2c(=O)c(C(=O)OC)c[nH]c2cc1N(CC)CC | 104%
28 | Clc1ccc(-c2c3ccc(=[N+]4CCCCC4)cc-3oc3cc(N4CCCCC4)ccc23)cc1 | -95.6% (active)
29 | Cc1ccccc1NC(=O)N/C(N)=N/c1nc(-c2cccc([N+](=O)[O-])c2)cs1 | 39.6%
